Screening results (PubChem BioAssay)
Compounds with a hit are over-represented: about 2.7% of the library has one in this group of screens.
GLP1R ag: GLP-1 receptor (human) agonism; Potency, µM (doses to about 45.6 µM), without a hit: top-dose activation, actives largely listed as activators; HEK293 GLP-1R CRE-luciferase, luminescence, 4-6 h; cells express a hypersensitive GLP-1R form; hit rate 0.007% among 380,000; note: % of control where 0% means no effect
TrxR1 inh: rat TrxR1 inhibition | recombinant rTrxR1, NADPH fluorescence consumption, selenite substrate | hit rate 1% among 390,000 | O89049 | Potency, µM (series often up to 114 µM), for inactives: top-dose activity change, negative = inhibition, actives largely listed as inhibitors; note: % is set by controls: 0 for no effect and ±100 for the full control effect; nearly all actives have a fitted effect of over 65% in size
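Rat TrxR1 (90 nM in the dispensed reagent) was pre-reduced with 400 uM NADPH for 5 min at room temperature, then incubated with compound for 15 min. After 400 uM selenite was added, NADPH fluorescence (Ex 340/Em 450 nm) was followed for 8 min.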
HEK293 tox: cytotoxicity counter-screen for GLP-1 receptor inverse agonists. Potency, µM (titrated, usually from 38.3 µM), for inactives: top-dose activity change, negative = inhibition, usual class: inhibitors. hit rate 0.13% among 410,000. AID 624418. HEK293 cAMP-luciferase reporter cells, luminescence, 24 h;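 note: loss of luciferase light is scored as toxicity; % is set by controls: 0 for no effect and ±100 for the full control effect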
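Step one: seed cells (200 cells/uL, DMEM with 10% Nu serum, 1% pen-strep). Step two: 12-hour incubation at 37 deg C. Step three: pin 23 nL compound, incubate 24 hr. Step four: add luciferase reagent, read luminescence 12 min later.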
TrxR1 substrate: rat thioredoxin reductase 1 substrate activity. purified TrxR1 substrate turnover, NADPH consumption readout. Potency, µM (top dose mostly 114 µM), for the others: top-dose activity change, negative = substrate turnover. hit rate 0.01% among 390,000; note: % is set by controls: 0 for no effect and ±100 for the full control effect; nearly all actives have a fitted effect of over 50% in size
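Rat TrxR1, dispensed at 90 nM, was prereduced with 400 uM NADPH (final) for 5 min at ~22 deg C, then incubated with compound 15 min before 400 uM selenite. A first-read NADPH fluorescence drop versus no-compound background flagged substrates.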
GLP-1R inv ag: inverse agonists of human GLP-1 receptor | P43220 | HEK293 GLP-1R CRE-luciferase, luminescence, 24 h; GLP-1R form is constitutively active | Potency, µM (series often up to 38.3 µM), for the others: at the top dose activity change, negative = inhibition, usual class: inhibitors | hit rate 1.6% among 410,000; note: % is set by controls: 0 for no effect and ±100 for the full control effect; nearly all actives have a fitted effect of over 55% in size
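Cells are plated, allowed 12 hours at 37 deg C, then treated with compounds for 24 hr before luciferase detection reagent is added and luminescence is read after 12 min at room temperature. The HEK293 line carries constitutively active GLP-1R with a cAMP-responsive reporter.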
mIDH1 inhibitor: human IDH1 R132H inhibition; hit rate 0.093% among 390,000; Potency, µM (doses to about 76.6 µM), for inactives: top-dose activity change, negative = inhibition, hits mostly inhibitors; IDH1-R132H enzyme, NADPH consumption, diaphorase/resazurin fluorescence; O75874; note: % is set by controls: 0 for no effect and ±100 for the full control effect; nearly all actives have a fitted effect of over 65% in size
Target sequence (O75874 whole entry R132H, stated change not applied): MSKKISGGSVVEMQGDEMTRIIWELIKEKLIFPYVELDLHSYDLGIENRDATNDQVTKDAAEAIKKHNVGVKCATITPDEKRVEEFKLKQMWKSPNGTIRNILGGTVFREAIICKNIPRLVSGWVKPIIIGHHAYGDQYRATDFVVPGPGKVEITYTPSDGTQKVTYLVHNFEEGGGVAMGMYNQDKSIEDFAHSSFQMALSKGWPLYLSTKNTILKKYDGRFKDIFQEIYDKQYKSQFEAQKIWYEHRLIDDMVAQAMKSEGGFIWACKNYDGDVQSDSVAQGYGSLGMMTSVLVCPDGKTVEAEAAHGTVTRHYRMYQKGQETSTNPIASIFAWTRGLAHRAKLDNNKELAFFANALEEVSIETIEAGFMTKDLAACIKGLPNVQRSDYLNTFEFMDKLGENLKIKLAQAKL
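IDH1-R132H (0.5 ug/mL dispensed) in pH 7.5 Tris buffer was preincubated 30 min with compound, then given a substrate mix of 0.016 mM NADPH and 2 mM alpha-KG for 80 min at room temperature; remaining NADPH was read by diaphorase/resazurin fluorescence.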
Numbers without * were called inactive; [ ] = remark or other dose. Calls come from the whole dose curve; as a rule, active = well fitted curve in the direction sought with a large enough effect; inconclusive = small, poorly fitted or top-dose-only effect, or another doubt; inactive = no such curve, though single readings can be large; an effect the other way counts as inactive or inconclusive. Potency is the fitted concentration of half-maximal effect.

Cc1ccc2c(=O)cc(C(=O)Nc3c(C(=O)Nc4cccc(Cl)c4)oc4ccccc34)oc2c1 was read as TrxR1 inh 25%, HEK293 tox 12%, TrxR1 substrate 4%, GLP-1R inv ag 16% and mIDH1 inhibitor 3%.
For O=C1CSc2ccc(S(=O)(=O)CCC(=O)NC3CCCCC3)cc2N1 the results were GLP1R ag 3%, TrxR1 inh 14µM*, HEK293 tox -2%, TrxR1 substrate 3%, GLP-1R inv ag 7% and mIDH1 inhibitor -8%.
O=C(c1ccco1)N1CCN(C(=O)c2sccc2-c2ccccc2)CC1 was read as GLP1R ag -4%, TrxR1 inh 16µM*, HEK293 tox 0%, TrxR1 substrate 5%[57.1 µM], GLP-1R inv ag -6% and mIDH1 inhibitor -4%.
CN(C(=O)NC(=O)C1=C(N2CCOCC2)/C(=C/c2ccccc2)CC1)S(C)(=O)=O was read as GLP1R ag -5%, TrxR1 inh 35µM*, HEK293 tox 105%, TrxR1 substrate 71%, GLP-1R inv ag 24% and mIDH1 inhibitor -8%.
`Fc1cccc(/C=N/NC(=S)Nc2ccccc2Cl)c1` gave GLP1R ag -7%, TrxR1 inh -17%, HEK293 tox 2.8µM*, TrxR1 substrate -16%, GLP-1R inv ag inconclusive and mIDH1 inhibitor 2%.
Screening COc1ccc(N(C(=O)c2ccccc2F)S(=O)(=O)c2ccc3c(c2)n(C)c(=O)n3C)cc1 returned TrxR1 inh 7%, HEK293 tox 10%, TrxR1 substrate 4% and GLP-1R inv ag 2%.
For COc1cccc2cc(C(=O)NC3CC4CCC3C4)oc12 (stereo unspecified) the results were GLP1R ag 3%, TrxR1 inh 41%, HEK293 tox -8%, TrxR1 substrate 17%, GLP-1R inv ag 10µM* and mIDH1 inhibitor 1%.
Cc1ccc(OCC(=O)Nc2ccc3[nH]c(=O)sc3c2)cc1 was read as GLP1R ag 0%, TrxR1 inh 4%, HEK293 tox -4%, TrxR1 substrate -2%, GLP-1R inv ag 24% and mIDH1 inhibitor 6%.
`COc1ccc(C)cc1N(C)C(=O)c1sc2nc3n(c(=O)c2c1C)CCCCC3` gave TrxR1 inh 79µM*, HEK293 tox 0%, TrxR1 substrate -4%, GLP-1R inv ag -9% and mIDH1 inhibitor -6%.
For Cc1ccc(C(C(=O)NC2CCCCC2)N(C(=O)CCCC(=O)Nc2ccccn2)c2ccc3c(c2)OCCO3)cc1 (stereo unspecified) the results were GLP1R ag 5%, TrxR1 inh -7%, HEK293 tox -15%, TrxR1 substrate -9%, GLP-1R inv ag -5% and mIDH1 inhibitor -18%.
CC(C)(C)NC(=O)CSc1nnc(-c2ccccc2)c(-c2ccccc2)n1 was read as GLP1R ag 8%, TrxR1 inh 14%, HEK293 tox 4%, TrxR1 substrate -2%, GLP-1R inv ag 8.9µM* and mIDH1 inhibitor -3%.
`O=S(=O)(c1ccc(Cl)c(NC(=S)N/N=C/c2c(F)cccc2F)c1)N1CCOCC1` gave GLP1R ag 15%, TrxR1 inh 5%, HEK293 tox inconclusive, TrxR1 substrate -5%, GLP-1R inv ag 2.5µM* and mIDH1 inhibitor -20%.
COc1ccccc1NC(=O)Cn1c(=O)n(CC2CCC(C(=O)NCCc3ccccc3)CC2)c(=O)c2ccccc21 (stereo unspecified) was read as GLP1R ag -1%, TrxR1 inh -10%, HEK293 tox 4%, TrxR1 substrate -5%, GLP-1R inv ag -23% and mIDH1 inhibitor -3%.
Screening Nc1nc(-c2ccco2)c(-c2ccco2)s1 returned GLP1R ag 7%, TrxR1 inh 50µM*, HEK293 tox -1%, TrxR1 substrate 2%, GLP-1R inv ag -24% and mIDH1 inhibitor 8%.
`COCCNC(=O)CCCn1c(SCC(=O)Nc2ccc(F)cc2)nc2c(sc3ccccc32)c1=O` gave TrxR1 inh 4%, HEK293 tox -4%, TrxR1 substrate 3%, GLP-1R inv ag 2% and mIDH1 inhibitor -12%.
CSc1cccc(NC(=S)N2CCCN(Cc3cccc(Cl)c3)C2)c1 was read as GLP1R ag 7%, TrxR1 inh 13%, HEK293 tox -12%, TrxR1 substrate -1%, GLP-1R inv ag 3.5µM* and mIDH1 inhibitor -6%.
Cc1cccc(C(=O)NC2CCN(C(=O)NCc3ccccc3)CC2)c1 was read as GLP1R ag 10%, TrxR1 inh 25µM*, HEK293 tox 1%, TrxR1 substrate 1%[57.1 µM], GLP-1R inv ag -7% and mIDH1 inhibitor -4%.
For CCN1CCN(C2=C(NS(=O)(=O)c3ccc(NC(C)=O)cc3)C(=O)c3ccccc3C2=O)CC1 the results were GLP1R ag -4%, TrxR1 inh 23%, HEK293 tox inconclusive, TrxR1 substrate -4%, GLP-1R inv ag -30% and mIDH1 inhibitor 1%.
Cc1cc(C)c2ccccc2n1 was read as TrxR1 inh 7% and TrxR1 substrate 5%.
`CC(C)(C)CC(C)(C)c1ccc(O)c(CN2CCN(CCC#N)CC2)c1` gave GLP1R ag 4%, TrxR1 inh 1%, HEK293 tox -24%, TrxR1 substrate -9%, GLP-1R inv ag 11µM* and mIDH1 inhibitor 8%.
`Nc1nc2[nH]cc(CCc3ccc(C(=O)N[C@@H](CCC(=O)O)C(=O)O)cc3)c2c(=O)[nH]1` gave TrxR1 inh 3% and TrxR1 substrate 13%.
For COc1cc(OC)c(NC(=O)CN2C(=O)CCn3nc(-c4cccn4C)cc32)cc1Cl the results were TrxR1 inh 7%[57.1 µM], HEK293 tox 4%, TrxR1 substrate 2%[57.1 µM], GLP-1R inv ag -1% and mIDH1 inhibitor -3%.
`COc1ccc(C2NC(=S)N3C(c4ccc(OC)c(OC)c4)NC(=S)N23)cc1OC` (stereo unspecified) gave GLP1R ag 1%.
N#CC1=C(N)NC(SCc2ccc(Cl)cc2)=C(C#N)C12CCCCC2 was read as GLP1R ag -18%, TrxR1 inh -9%, HEK293 tox inconclusive, TrxR1 substrate -10%, GLP-1R inv ag inconclusive and mIDH1 inhibitor 1%.
Cc1cc(C)c(-c2csc(NC(=O)/C=C/c3cccs3)n2)c(C)c1 was read as GLP1R ag -19%, TrxR1 inh 12%[57.1 µM], HEK293 tox 17%, TrxR1 substrate 4%[57.1 µM], GLP-1R inv ag 3.2µM* and mIDH1 inhibitor -1%.
Screening Cc1ccc(C(=O)Nc2cccc(C(=O)NCc3ccccc3)c2)cc1 returned GLP1R ag -23%, TrxR1 inh -10%, HEK293 tox 1%, TrxR1 substrate -14%, GLP-1R inv ag 13µM* and mIDH1 inhibitor 3%.
